Bioassay records (PubChem)
Only some compounds are listed: those with a hit (about 27% of all), similar ones and a draw of the others.
CYP2C19 activ – cytochrome P450 2C19 (human) activation; 96,000 tested, under 10 active; recombinant CYP2C19, luciferin-H EGE luminescence; stronger effect = higher value; 0 = fully inhibited enzyme, 1 = untreated enzyme; P33261; activation factor at 5 µM;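 active = activation factor of at least 2 at 5 µM in the primary screen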;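 also: 0 = wells with 2.5 mM tranylcypromine and 1 = vehicle-only wells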
sEH act – soluble epoxide hydrolase (human) activation; purified human sEH enzymatic activity, activator screen; P34913; 91,000 compounds, 0.04% hits; AID 717; activation, % at 2 µM; in the data active = activation above about 37%
Target sequence (P34913 whole entry, looked up): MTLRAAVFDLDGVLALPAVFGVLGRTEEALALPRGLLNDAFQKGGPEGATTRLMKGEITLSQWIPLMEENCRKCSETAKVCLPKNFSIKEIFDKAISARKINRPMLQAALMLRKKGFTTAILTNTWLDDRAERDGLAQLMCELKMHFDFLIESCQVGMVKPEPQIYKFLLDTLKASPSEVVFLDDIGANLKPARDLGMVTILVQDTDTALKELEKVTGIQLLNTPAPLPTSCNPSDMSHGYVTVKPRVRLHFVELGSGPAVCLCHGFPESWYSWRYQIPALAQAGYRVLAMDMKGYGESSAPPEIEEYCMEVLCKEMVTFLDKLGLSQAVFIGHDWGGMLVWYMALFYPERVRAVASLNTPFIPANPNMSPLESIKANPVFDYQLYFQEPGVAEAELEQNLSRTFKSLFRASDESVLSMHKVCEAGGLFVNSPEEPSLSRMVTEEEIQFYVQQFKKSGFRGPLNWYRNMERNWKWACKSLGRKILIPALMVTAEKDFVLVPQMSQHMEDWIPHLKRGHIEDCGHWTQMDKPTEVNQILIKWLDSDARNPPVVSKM
CYP2C9 inhib – blocks human cytochrome P450 2C9. CYP2C9 Supersomes, luciferin-H conversion, luminescence. 96,000 compounds, 20% hits. inhibition, % at 5 µM. AID 777;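 active = blocking of liver enzyme CYP2C9 beyond about 50% at 5 µM, limit read from the data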
sEH inhibitor – soluble epoxide hydrolase (human) inhibition. P34913. recombinant human sEH enzymatic activity assay. inhibition, % at 2 µM. 91,000 compounds, 0.34% hits. AID 707; in the data active = inhibition above about 80%
CYP2C9 act – activators of human CYP2C9; P11712; recombinant CYP2C9, luciferin-H conversion, luminescence; stronger effect = higher value; factor 1 = untreated enzyme, 0 = blocked; activation factor at 5 µM; 96,000 compounds, 1.4% hits; AID 1024;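 active = activation factor of 2 or more for CYP2C9 at a 5 µM dose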;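 also: 0 = sulfaphenazole-blocked wells and 1 = vehicle-only wells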
CYP2C19 inhib – inhibitors of human CYP2C19. CYP2C19 Supersomes, luciferin-H EGE luminescence, 30 min. inhibition, % at 5 µM. 96,000 compounds, 21% hits. AID 778;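 active = CYP2C19 inhibition above a set limit at 5 µM in the primary screen, cut at about 50% in these data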;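 also: plate controls were negative control wells for no effect and 2.5 mM tranylcypromine positive control for full effect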
The depositor's hits bear a star; / = no result shown.

SMILES	CYP2C19 activ	sEH act	CYP2C9 inhib	sEH inhibitor	CYP2C9 act	CYP2C19 inhib
COc1ccccc1Oc1nc2c(c(=O)n(Cc3ccccc3F)c(=O)n2C)n1C	0.4	-9	-10	6	1.1	60*
c1ccc(-c2noc(-c3ccncc3)n2)nc1	0.3	3	25	-3	0.7	68*
CCN1C(=O)c2cccc3c(S(=O)(=O)Nc4c(C)n(C)n(-c5ccccc5)c4=O)ccc1c23	1	4	58*	-2	0.4	0
CC(C)C(c1nnnn1C1CCCC1)N1CCCc2ccccc21 (stereo unspecified)	/	13	/	-15	/	/
CCCCOc1ccc(N2C(=O)CC(NCCc3ccc(S(N)(=O)=O)cc3)C2=O)cc1 (stereo unspecified)	1	6	45	-7	0.6	-1
CCC(=O)N1CCc2cc(S(=O)(=O)Nc3ccc4c(c3)OCCO4)ccc21	0.7	-4	58*	6	0.4	33
C=CCN1C(=O)CN=C1Nc1ccc(OC)cc1OC	1	-6	0	6	1	2
C(=N\N1CCN(C2c3ccccc3-c3ccccc32)CC1)/c1cccs1	0.8	-25	82*	28	0.2	24
COC(=O)CCCCCNc1ccc(C(=O)OC)cc1N	0.2	7	16	-9	0.8	84*
O=C1NN(c2ccc(F)c(Cl)c2)C(=O)/C1=C\c1cccc(OC(=O)c2cccs2)c1	1.2	-5	51*	5	0.5	-17
O=C(OCc1ccccc1F)c1ccc2c(c1)-c1ccccc1C2=O	1.1	-5	0	8	1	-10
CCN(CC)S(=O)(=O)c1ccc(C(=O)NCc2ccc3c(c2)cc(C)n3C)cc1	1	-14	47	13	0.5	5
Cc1ccc(S(=O)(=O)Nc2nc3ccccc3nc2NCc2ccco2)cc1	0.8	-6	99*	6	0	19
CCOC(=O)c1c(CN(C)C)oc2cc(CN(C)C)c(O)c(CSc3ccccc3)c12	0.1	0	15	-2	0.8	92*
CCN(CC)C(=O)/C(=C\c1ccc(Br)cc1)NC(=O)c1ccccc1OC	0.7	4	73*	-6	0.3	28
Cn1c(CNc2ccccn2)c(C#N)c2ccccc21	0.2	-3	11	8	0.9	75*
COCCNC(=O)c1cnn2c(C(F)(F)F)cc(-c3ccc4c(c3)OCO4)nc12	0.8	5	36	-3	0.6	19
CCOC(=O)c1c(NC(=O)OC)sc2c1CCC2	1	-4	-9	9	1.1	1
COc1cc(NC(=S)N2CCN(C(c3ccccc3)c3ccccc3)CC2)cc(OC)c1	0.7	7	38	-4	0.6	32
O=C1C=C(c2ccccc2)OC2(CCCC2)O1	0.4	6	-12	-4	1.1	63*
O=c1c2ccccc2nc2n1CCN2Cc1ccc(Cl)cc1	0.3	/	67*	/	0.3	74*
c1ccc2sc(Cc3nnc4n3CCCCC4)nc2c1	0.8	/	-10	/	1.1	16
COCCCNC(=O)C(=O)NCCCOC(C)C	0.6	6	-4	-2	1	41
O=C(CN1CCCCC1)N1CCCc2c1c(=O)oc1ccc(OCc3ccccc3)cc21	/	-5	/	4	/	/
CCOc1ccc2oc(-c3ccccc3)c(C(=O)N3CCN(CCO)CC3)c2c1	0.6	1	82*	4	0.2	40
SMILES	CYP2C19 activ	sEH act	CYP2C9 inhib	sEH inhibitor	CYP2C9 act	CYP2C19 inhib
COC(=O)C1=C(C)N(c2ccc(C)cc2)/C(=C/c2cccs2)C1=O	0.9	-4	43	7	0.6	6
O=P(OC1CCCCC1)(OC1CCCCC1)C(O)c1ccc(Cl)cc1Cl (stereo unspecified)	0.9	-2	20	4	0.8	13
COc1ccccc1C1/C(=C(\O)c2c(C)nc3c(C)cccn23)C(=O)C(=O)N1CCCN(C)C (stereo unspecified)	/	25	/	-25	/	/
O=C(Nc1ccccc1)N(C1=NCCC1)c1ccc(OC(F)F)cc1	0.5	-4	79*	4	0.2	50*
CCCCn1c(-c2ccco2)nc2ccccc2c1=O	0.7	-3	24	6	0.8	29
COc1cc2cc(C(c3nnnn3C3CCCCC3)N(C)C3CCCCC3)c(=O)[nH]c2cc1OC (stereo unspecified)	0.4	/	50*	/	0.5	62*
